From PubChem BioAssay
Active and inactive are the calls of the source. Unless noted, no rule for the calls is given here.

Tests used:
[1] = compound effects on lung adenocarcinoma cell viability – A549, calcein-AM fluorescence, 48 h, basal, profiling panel (AID 1162); conditions: higher = more signal; also: test concentration not given here
[2] = compound effects on differentiated 3T3-L1 adipocyte viability – cell-based, 3T3-L1 adipocytes, calcein-AM fluorescence, 48 h, basal, profiling panel (AID 1163); conditions: 3T3-L1 adipocytes viability, higher = more signal; also: test concentration not given here
[3] = compound effects on hepatocellular carcinoma cell viability – HepG2, calcein-AM fluorescence, 48 h, basal, profiling panel (AID 1164); conditions: higher = more signal; also: test concentration not given here
[4] = compound effects on multiple myeloma cell viability – MM1S, calcein-AM fluorescence, 48 h, basal, profiling panel (AID 1165); conditions: higher = more signal; also: test concentration not given here
[5] = calcein-AM signal in unstimulated myeloma cells – cell-based, calcein-AM fluorescence, 48 h, PK04 Diversity Set, profiling panel (AID 1166); conditions: RPMI8226 myeloma viability, higher = more signal;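 also: cells grown under basal conditions without added stimulus; test concentration not given here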
[6] = JC-1 mitochondrial signal, unstimulated HepG2 cells – cell-based, JC-1 fluorescence, 24 h, 100 nL compound, profiling panel (AID 1167); conditions: HepG2 mitochondrial potential, higher = more signal; also: test concentration not given here
[7] = JC-1 mitochondrial signal, unstimulated adipocytes – cell-based, JC-1 fluorescence, 3T3-L1 adipocytes, 24 h, 100 nL compound, profiling panel (AID 1168); conditions: JC-1 mitochondrial fluorescence, higher = more signal, called active from +8 up or from −8 down; also: test concentration not given here
[8] = JC-1 mitochondrial signal, unstimulated myeloma cells – cell-based, JC-1 fluorescence, RPMI8226, 24 h, 100 nL compound, profiling panel (AID 1169); conditions: JC-1 mitochondrial potential fluorescence, higher = more signal; also: test concentration not given here
[9] = JC-1 mitochondrial signal, unstimulated MM1S myeloma – cell-based, JC-1 fluorescence, 24 h, 100 nL compound, profiling panel (AID 1170); conditions: MM1S mitochondrial potential, higher = more signal; also: test concentration not given here
[10] = resazurin metabolic signal in A549 cells – cell-based, resazurin fluorescence, 24 h, PK04 Diversity Set, profiling panel (AID 1171); conditions: A549 viability, higher = more signal, called active from +8 up or from −8 down; also: test concentration not given here
[11] = resazurin metabolic signal in HepG2 cells – cell-based, resazurin fluorescence, 24 h, PK04 Diversity Set, profiling panel (AID 1172); conditions: HepG2 viability, higher = more signal; also: test concentration not given here
[12] = budding yeast growth changes without added modifier – OD600, strain BY4716, 24 h, basal condition, primary screen (AID 1173); conditions: S. cerevisiae BY4716 growth, OD600, 24 h; higher = more signal, called active from +8 up or from −8 down
[13] = viability profiling in MM1S myeloma cells – cell-based, resazurin fluorescence, basal, 24 h, PK04 Diversity Set, profiling panel (AID 1174); conditions: higher = more signal, called active from +8 up or from −8 down; also: test concentration not given here
[14] = biological target: Dihydroorotate dehydrogenase (quinone), mitochondrial (Plasmodium falciparum (isolate 3D7)) (UniProt Q08210); experiment: inhibition of P. falciparum DHODH – biochemical, C-terminal His tag, absorbance 600 nm, primary screen (AID 1175); conditions: PfDHODH enzyme, DCIP absorbance 600 nm; higher = more signal, called active from +8 up or from −8 down;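 also: recombinant parasite enzyme with a five histidine tag at its C terminus; test concentration not given here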
Sequence of Dihydroorotate dehydrogenase (quinone), mitochondrial (Plasmodium falciparum (isolate 3D7)) (Q08210 whole entry, looked up): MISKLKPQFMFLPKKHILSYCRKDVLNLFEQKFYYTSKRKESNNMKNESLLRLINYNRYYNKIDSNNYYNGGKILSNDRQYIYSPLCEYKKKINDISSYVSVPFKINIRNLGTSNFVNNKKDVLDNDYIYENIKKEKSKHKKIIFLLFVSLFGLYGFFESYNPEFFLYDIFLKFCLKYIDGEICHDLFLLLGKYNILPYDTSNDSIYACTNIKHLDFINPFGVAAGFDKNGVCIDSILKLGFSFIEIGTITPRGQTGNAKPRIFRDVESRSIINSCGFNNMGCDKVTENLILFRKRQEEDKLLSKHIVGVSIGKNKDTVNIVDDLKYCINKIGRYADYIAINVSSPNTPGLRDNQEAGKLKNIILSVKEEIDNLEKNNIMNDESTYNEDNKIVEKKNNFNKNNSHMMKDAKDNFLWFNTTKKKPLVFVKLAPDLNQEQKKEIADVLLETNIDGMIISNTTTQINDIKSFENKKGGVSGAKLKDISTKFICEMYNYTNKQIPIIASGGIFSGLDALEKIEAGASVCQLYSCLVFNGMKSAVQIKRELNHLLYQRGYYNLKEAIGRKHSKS

[15] = inhibition of PAO1 biofilm formation – strain PAO1, LB-PBS medium, absorbance 600 nm, primary screen (AID 1176); also: test concentration not given here; conditions: P. aeruginosa PAO1 growth/biofilm, A600, 12 h; higher = more signal
[16] = growth modulation of vineyard yeast isolate – strain RM11-1a, OD600, basal, 24 h, primary screen (AID 1177);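 also: cultures grown under basal conditions with no added stressor; test concentration not given here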; conditions: S. cerevisiae RM11-1a growth, OD600, 24 h; higher = more signal, called active from +8 up or from −8 down
[17] = growth of efflux-deficient E. coli DRC39 – strain DRC39, OD650, 24 h, E. coli filamentation inducers, primary screen (AID 1178);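 also: growth measured as culture turbidity by optical density at 650 nm; test concentration not given here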; conditions: E. coli DRC39 acrAB, higher = more signal, called active from +8 up or from −8 down
[18] = growth of efflux-deficient E. coli DRC39 – strain DRC39, OD650, 48 h, E. coli filamentation inducers, primary screen (AID 1179);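 also: screen aims at cell division blockers that make cells filament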; conditions: E. coli DRC39 delta-acrAB growth, higher = more signal, called active from +8 up or from −8 down
[19] = viability profiling in RPMI8226 myeloma cells – cell-based, resazurin fluorescence, basal, 24 h, PK04 Diversity Set, profiling panel (AID 1180); conditions: higher = more signal;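 also: RPMI8826 multiple myeloma cell line at 5000 cells per well; test concentration not given here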
[20] = biological target: E3 ubiquitin-protein ligase XIAP (Homo sapiens) (UniProt P98170); experiment: small molecules binding XIAP protein – biophysical, small-molecule microarray, fluorescence 635 nm, primary screen (AID 1181); conditions: higher = more signal;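 also: score merges 667 nm emission and signal to noise over triplicate slides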
Sequence of E3 ubiquitin-protein ligase XIAP (Homo sapiens) (P98170 whole entry, looked up): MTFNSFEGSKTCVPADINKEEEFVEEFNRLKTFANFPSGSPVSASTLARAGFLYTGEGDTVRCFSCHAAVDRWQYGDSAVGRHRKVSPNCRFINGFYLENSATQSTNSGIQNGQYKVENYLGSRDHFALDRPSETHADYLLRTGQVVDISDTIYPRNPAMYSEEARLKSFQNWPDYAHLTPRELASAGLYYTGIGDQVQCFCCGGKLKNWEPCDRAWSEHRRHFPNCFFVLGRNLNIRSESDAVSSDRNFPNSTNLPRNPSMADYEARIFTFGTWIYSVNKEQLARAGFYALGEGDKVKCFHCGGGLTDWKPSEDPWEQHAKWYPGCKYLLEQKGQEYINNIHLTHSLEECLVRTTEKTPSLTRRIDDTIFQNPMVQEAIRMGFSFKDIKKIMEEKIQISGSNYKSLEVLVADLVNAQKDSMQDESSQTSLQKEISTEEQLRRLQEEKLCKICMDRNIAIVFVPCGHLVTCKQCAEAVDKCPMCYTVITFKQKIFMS

SMILES | z-score [1] | z-score [2] | z-score [3] | z-score [4] | z-score [5] | z-score [6] | z-score [7] | z-score [8] | z-score [9] | z-score [10] | z-score [11] | z-score [12] | z-score [13] | composite z-score [14] | z-score [15] | z-score [16] | z-score [17] | z-score [18] | z-score [19] | composite z-score [20]
O=C1C2=CC[C@H]3C(=O)N(Cc4ccccc4)C(=O)[C@H]3[C@H]2[C@H](O)[C@@H]2O[C@H]12 | -0.77 | -0.238 | -4.47 | -3.28 | -3.83 | -2.12 | 1.02 (inactive) | -1.05 | -2.91 | 0.152 (inactive) | 0.35 | -2.16 (inactive) | -5.73 (inactive) | -1.59 (inactive) | 0.0821 (inactive) | -1.22 (inactive) | -0.416 (inactive) | -0.425 (inactive) | -3.38 | 0.0006
COC(=O)CC=C1c2ccccc2[C@H](OC)[C@H]1C | 0.16 | -0.116 | -0.379 | -0.458 | -1.22 | -0.8 | -0.272 (inactive) | 0.539 | -0.707 | -0.397 (inactive) | -0.71 | 0.338 (inactive) | -0.788 (inactive) | 0.582 (inactive) | -0.245 (inactive) | -0.138 (inactive) | 0.216 (inactive) | 0.403 (inactive) | -0.49 | 0.419
COC(=O)[C@H](C)NC(=O)CCC1CC(OC(=O)NCc2ccc3c(c2)OCO3)CC2(CCCC(COC(=O)NCCC(C)C)O2)O1 (stereo not given in full) | -0.121 | 0.114 | -1.19 | -3.18 | -2.13 | -0.523 | -0.452 (inactive) | -0.253 | 0.177 | 0.442 (inactive) | 0.506 | -0.43 (inactive) | -0.274 (inactive) | -0.558 (inactive) | -0.294 (inactive) | -0.774 (inactive) | 0.909 (inactive) | -0.804 (inactive) | 0.0961 | 0.0245
CC(C)(C)N1C(=O)[C@H]2[C@H]3[C@H](O)[C@H](O)CC(=NNC(=O)OCc4ccccc4)[C@@H]3CC[C@H]2C1=O | 0.193 | -0.166 | -0.289 | 0.0671 | 0.489 | -0.813 | -0.323 (inactive) | -0.368 | -0.368 | -0.548 (inactive) | -0.169 | 0.216 (inactive) | -0.484 (inactive) | -0.111 (inactive) | -0.413 (inactive) | -0.168 (inactive) | 0.223 (inactive) | 0.342 (inactive) | -0.376 | -0.102
